High-throughput results as filed in PubChem BioAssay.
Pf apPOL inh – Pf-apPOL DNA polymerase inhibition. Recombinant Pf-apPOL, molecular beacon fluorescence, 1.5 h. hit rate 0.25% among 210,000. inhibition, % at 10 µM
mHTT CaM bind – mHTT-calmodulin interaction abrogation. inhibition, % at 15 µM. hit rate 3.6% among 190,000. AlphaScreen His-mHTT/GST-CaM binding, luminescence. P42858;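 also: 0% = both proteins with DMSO and 100% = one protein alone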
Target sequence (P42858 whole entry, looked up, stated change not applied): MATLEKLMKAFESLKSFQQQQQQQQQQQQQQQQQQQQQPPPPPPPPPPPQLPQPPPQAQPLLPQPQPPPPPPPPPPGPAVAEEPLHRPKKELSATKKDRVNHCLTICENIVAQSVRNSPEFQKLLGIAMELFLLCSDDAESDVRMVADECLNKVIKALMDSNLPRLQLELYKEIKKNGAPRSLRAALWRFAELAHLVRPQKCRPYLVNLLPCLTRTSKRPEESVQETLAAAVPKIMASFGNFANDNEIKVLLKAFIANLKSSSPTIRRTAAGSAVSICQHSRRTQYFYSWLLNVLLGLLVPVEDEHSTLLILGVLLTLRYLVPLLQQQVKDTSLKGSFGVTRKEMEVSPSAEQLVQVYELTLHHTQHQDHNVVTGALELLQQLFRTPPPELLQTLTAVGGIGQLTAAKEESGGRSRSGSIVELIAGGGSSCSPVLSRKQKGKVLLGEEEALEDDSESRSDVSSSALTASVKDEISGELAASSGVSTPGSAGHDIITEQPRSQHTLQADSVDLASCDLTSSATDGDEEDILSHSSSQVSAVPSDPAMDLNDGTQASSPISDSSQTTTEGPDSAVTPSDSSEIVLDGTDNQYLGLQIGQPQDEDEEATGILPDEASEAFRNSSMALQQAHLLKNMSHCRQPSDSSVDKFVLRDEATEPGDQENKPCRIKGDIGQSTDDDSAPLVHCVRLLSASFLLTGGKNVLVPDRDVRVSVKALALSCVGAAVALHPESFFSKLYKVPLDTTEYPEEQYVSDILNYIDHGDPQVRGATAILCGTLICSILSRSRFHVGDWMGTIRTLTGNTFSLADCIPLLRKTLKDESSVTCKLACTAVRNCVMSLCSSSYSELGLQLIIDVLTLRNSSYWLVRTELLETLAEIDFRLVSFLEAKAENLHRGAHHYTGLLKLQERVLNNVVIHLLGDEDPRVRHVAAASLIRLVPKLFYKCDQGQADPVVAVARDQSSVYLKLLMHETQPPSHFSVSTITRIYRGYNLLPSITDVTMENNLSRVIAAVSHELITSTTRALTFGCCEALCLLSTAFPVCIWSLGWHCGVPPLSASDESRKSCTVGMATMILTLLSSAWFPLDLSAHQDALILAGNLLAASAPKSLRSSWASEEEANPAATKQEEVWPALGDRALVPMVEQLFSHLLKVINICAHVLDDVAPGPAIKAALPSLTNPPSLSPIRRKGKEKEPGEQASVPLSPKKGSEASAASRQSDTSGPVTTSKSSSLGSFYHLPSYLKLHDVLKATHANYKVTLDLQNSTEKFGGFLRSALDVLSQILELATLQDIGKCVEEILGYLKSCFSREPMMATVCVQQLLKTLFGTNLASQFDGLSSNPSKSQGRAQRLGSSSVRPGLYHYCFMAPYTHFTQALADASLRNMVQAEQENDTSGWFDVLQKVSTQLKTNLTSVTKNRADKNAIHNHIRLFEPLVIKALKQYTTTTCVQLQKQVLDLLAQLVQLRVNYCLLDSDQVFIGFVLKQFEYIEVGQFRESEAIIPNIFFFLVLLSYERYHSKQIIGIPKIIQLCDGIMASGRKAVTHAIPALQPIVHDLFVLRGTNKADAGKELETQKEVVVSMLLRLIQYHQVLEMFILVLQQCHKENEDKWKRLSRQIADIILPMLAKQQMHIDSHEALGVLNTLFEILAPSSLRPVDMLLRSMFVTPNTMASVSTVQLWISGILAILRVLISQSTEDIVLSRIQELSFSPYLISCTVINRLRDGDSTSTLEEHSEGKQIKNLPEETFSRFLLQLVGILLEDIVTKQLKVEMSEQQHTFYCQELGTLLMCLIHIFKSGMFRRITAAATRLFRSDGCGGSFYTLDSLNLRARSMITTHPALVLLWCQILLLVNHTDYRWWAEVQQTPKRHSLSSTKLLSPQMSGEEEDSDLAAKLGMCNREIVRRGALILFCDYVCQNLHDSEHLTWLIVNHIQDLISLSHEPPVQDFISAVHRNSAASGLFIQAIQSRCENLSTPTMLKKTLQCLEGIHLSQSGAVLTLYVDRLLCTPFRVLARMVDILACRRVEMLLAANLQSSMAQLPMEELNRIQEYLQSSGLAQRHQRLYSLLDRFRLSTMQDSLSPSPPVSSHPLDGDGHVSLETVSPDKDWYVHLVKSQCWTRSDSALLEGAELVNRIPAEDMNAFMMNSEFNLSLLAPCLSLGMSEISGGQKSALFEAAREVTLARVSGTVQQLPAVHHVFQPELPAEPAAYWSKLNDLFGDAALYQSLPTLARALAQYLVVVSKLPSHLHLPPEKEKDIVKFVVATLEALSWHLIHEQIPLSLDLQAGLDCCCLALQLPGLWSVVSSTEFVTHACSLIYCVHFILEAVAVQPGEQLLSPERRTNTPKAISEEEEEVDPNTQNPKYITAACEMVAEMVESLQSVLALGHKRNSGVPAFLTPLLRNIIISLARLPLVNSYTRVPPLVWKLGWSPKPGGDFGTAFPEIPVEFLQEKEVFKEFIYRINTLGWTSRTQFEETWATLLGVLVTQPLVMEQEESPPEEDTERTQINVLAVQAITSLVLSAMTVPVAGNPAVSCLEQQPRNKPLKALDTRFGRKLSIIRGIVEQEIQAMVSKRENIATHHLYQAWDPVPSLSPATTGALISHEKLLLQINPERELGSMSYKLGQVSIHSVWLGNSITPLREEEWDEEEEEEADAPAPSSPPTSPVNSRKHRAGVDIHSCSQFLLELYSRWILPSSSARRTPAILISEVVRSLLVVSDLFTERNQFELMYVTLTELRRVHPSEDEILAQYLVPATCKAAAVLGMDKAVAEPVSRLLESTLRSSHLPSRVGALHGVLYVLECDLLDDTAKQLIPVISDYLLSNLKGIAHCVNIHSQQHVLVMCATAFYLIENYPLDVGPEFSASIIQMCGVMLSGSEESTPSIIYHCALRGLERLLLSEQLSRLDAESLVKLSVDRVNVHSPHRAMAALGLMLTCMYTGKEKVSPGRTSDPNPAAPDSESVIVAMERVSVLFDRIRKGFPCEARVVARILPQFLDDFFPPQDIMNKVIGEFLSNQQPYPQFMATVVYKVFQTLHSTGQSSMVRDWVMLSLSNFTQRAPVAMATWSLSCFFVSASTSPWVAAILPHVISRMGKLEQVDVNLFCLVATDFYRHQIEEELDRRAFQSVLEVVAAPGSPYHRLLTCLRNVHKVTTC
Starred values were filed as active, the others as inactive; nt = not tested or not shown. This is a sample that favours compounds with a hit; in the whole collection about 3.6% have one here. Rule as the data show it: active = inhibition above about 50%; inactive = the rest.

SMILES | Pf apPOL inh | mHTT CaM bind
CCCCN1COc2ccc3c4c(oc3c2C1)C(=O)c1ccccc1C4=O | 11 | 70*
CC(=O)N1CCN(c2ccc(NC(=O)Cc3ccccc3)cc2)CC1 | -2 | 4
CC(=O)c1cccc(NC(=O)c2ccc(-c3ccc(Cl)cc3)o2)c1 | -12 | 21
O=C1NC(c2ccccc2F)Nc2sc3c(c21)CCCC3 (stereo not given) | -2 | 0
CN1CCN(c2cc(N3CCN(S(C)(=O)=O)CC3)ccc2[N+](=O)[O-])CC1 | -4 | 2
CCCCC(=O)NC(c1ccc(N(CC)CC)cc1)c1ccc2cccnc2c1O (stereo not given) | -13 | 98*
COc1ccc(C2CC(=O)Oc3cc(OC)c(OC)c(OC)c32)cc1 (stereo not given) | -1 | 2
COc1ccc(OC)c(NC(=O)c2cnc3ccccc3n2)c1 | -1 | 14
Cc1ccnc(N2CCC(C(=O)N3CCN(c4cc(Cl)ccc4C)CC3)CC2)n1 | -2 | 88*
N#CCc1nn(-c2ccccc2)c(N)c1C#N | 0 | 4
O=C(Nc1ccc(I)cc1)c1c(F)cccc1F | 1 | -12
N#Cc1c(Nc2ccc(F)cc2)sc2c(O)cc(=O)[nH]c12 | -3 | 51*
COc1ccc(CNc2cc(-c3ccccc3)ccc2OC)cc1O | -5 | 76*
O=C1CC(c2ccco2)Sc2ccccc2N1Cc1cccc(F)c1 (stereo not given) | 2 | 4
Cn1cnnc1C1CCCCN1C(=O)Cc1c[nH]c2ccccc12 (stereo not given) | 91* | 4
C=CCOc1c(Cl)cc(/C=C2\C(=O)ON=C2C)cc1OC | -1 | 35
C=CCN1C(=O)C(=O)c2cc(Br)ccc21 | 3 | 9
CCc1c(O)nc2ccccn2c1=O | 73* | -8
O=C(NC1CC1)c1cncc(N2CCCC2)c1 | 3 | 7
Oc1c(C=NCc2ccc(Cl)cc2Cl)[nH]c2ccc(Br)c(Cl)c12 | 0 | 58*
O=C1C=C2c3ccccc3CC3(CCCC3)N2C1=O | 0 | 84*
CN(C(=O)c1nn2c(c1Cl)NC(c1cccs1)CC2C(F)(F)F)C1CCCCC1 (stereo not given) | 4 | 77*
O=C1OC(Nc2cc(Cl)cc(Cl)c2)c2ccccc21 (stereo not given) | 3 | -9
CC1=C(c2ccc(Cl)cc2)NN=C(N=Cc2ccco2)S1 | 0 | 17
COc1ccc(C2C=C(c3cccc(Br)c3)Nc3ncnn32)cc1 (stereo not given) | -10 | 59*
SMILES | Pf apPOL inh | mHTT CaM bind
Fc1ccc(CN2CCc3nc(N4CCN(c5ccccc5)CC4)ncc3C2)cc1F | 5 | 100*
COc1cc2c(cc1OC)CN(Cc1ccccc1Cl)CC2 | -4 | -8
Cc1cc(Br)c2c(c1)c(N=O)c(O)n2C | 7 | 11
CCn1cc(SCC(=O)Nc2ccc(OC)cc2OC)c2ccccc21 | -4 | -2
COc1ccccc1C1CC(c2ccc(Br)cc2)=NN1C(=O)c1ccncc1 (stereo not given) | -5 | 18
CCn1c(=O)c(NCCCN2CCCc3ccccc32)nc2ccncc21 | 0 | 67*
COc1cccc(C(NC(=O)c2ccccc2)c2ccc3cccnc3c2O)c1 (stereo not given) | 0 | 100*
COc1ccc(-c2[nH]nc3c2C2(C(=O)N(CC(=O)O)c4ccccc42)C(C#N)=C(N)O3)cc1 (stereo not given) | 72* | 0
COc1cc([N+](=O)[O-])ccc1-c1ccc(/C=C2/NC(=O)NC2=O)o1 | -3 | 32
COc1ccc(NC(=O)N2CCc3c(c(COc4ccc(F)cc4)nn3C)C2)cc1F | -3 | 35
O=C(c1cc(F)cc(F)c1)N1CCC(CCOc2ccc(F)cc2)CC1 | 2 | -41
O=C(Nc1ccc2ncnc(N3CCCCC3)c2c1)c1cccc(F)c1 | -1 | 1
C=CCN1C(=O)C2(Oc3ccccc3C3CC(c4ccccc4)=NN32)c2ccccc21 (stereo not given) | 0 | 7
CN(C)CCCN1C(=O)C(O)=C(C(=O)c2ccco2)C1c1ccco1 (stereo not given) | -9 | -2
O=C(Nc1cccc(F)c1)N1CC2CCCN2c2ccccc21 (stereo not given) | -3 | 46
Cn1nnc2c(N3CCN(C(=O)C4c5ccccc5Oc5ccccc54)CC3)ncnc21 | -1 | 58*
CCCNC(=O)C1CCN(c2nnc3c(Cl)cccn23)CC1 | 1 | -1
O=C1CC(c2ccccc2F)c2c(n[nH]c2-c2ccccc2)N1 (stereo not given) | 4 | 7
COc1ccccc1CCC(=O)N1CCC(c2nc(C(=O)N3CCCC3)c(C)o2)CC1 | -7 | 12
COc1ccc(Nc2ncc3c(n2)CCN(Cc2cccc(F)c2F)C3)cc1 | -5 | 2
O=C(Nc1nonc1NC(=O)C12CC3CC(CC(C3)C1)C2)C12CC3CC(CC(C3)C1)C2 | nt | 1
Cc1cc(C)cc(OCCN2CCCC2)c1 | -2 | -2
Cc1cc(C)n(C(=O)C(Cc2ccccc2)N2C(=O)C3CCCCC3C2=O)n1 (stereo not given) | -2 | -3
O=C(c1cccc(OCC2CCCN(C(=O)c3cc(F)ccc3Cl)C2)c1)N1CCCC1 (stereo not given) | -6 | 0
CCC(C)c1ccc(OCCCCN2CCN(C)CC2)cc1 (stereo not given) | -1 | 54*
SMILES | Pf apPOL inh | mHTT CaM bind
Cc1ccc(OCC(=O)N2CCC(c3nc4ccncc4n3C(C)C)C2)cc1 (stereo not given) | -8 | 7
Cc1nc(-c2ccccc2)sc1C(=O)N1CCC(C(C)C(=O)NC2CCCC2)CC1 (stereo not given) | -1 | 100*
CCN(CC)C(=O)CN1C(=O)C(=O)c2ccccc21 | 4 | 0
COc1ccc(CCNC(=O)CCCn2c(=O)[nH]c3ccsc3c2=O)cc1OC | 2 | 4
CC(=O)NCc1csc(C2CCCN(S(=O)(=O)c3ccc(Cl)s3)C2)n1 (stereo not given) | -2 | 4
N#CC(=CN(CCS(=O)(=O)c1ccc(Cl)cc1)Cc1cccs1)S(=O)(=O)c1ccc(Cl)cc1 | -3 | nt
OC[C@@H]1[C@@H](c2ccc(Cl)cc2)C(c2ccccc2)=NN1c1ccccc1 | -5 | 86*
Cc1ccc(CNC(=O)C2CCN(c3nn4c(=O)c5c(nc4s3)CCCC5)CC2)cc1 | 3 | 89*
CS(=O)(=O)Nc1ccc(Cl)c2cccnc12 | -3 | 86*
CC(C)(C)c1ccc(C(=O)N2CCC(=O)N([C@H](COCc3ccccc3)Cc3ccccc3)CC2)cc1 | -6 | 7
COc1ccc(C=C2Oc3c(ccc4c3CN(Cc3ccncc3)CO4)C2=O)c(OC)c1OC | -19 | 0
COc1ccc(N2C(N)=C(C#N)C(c3ccc4c(c3)OCO4)C3=C2CC(C)(C)CC3=O)c(OC)c1 (stereo not given) | -4 | 21
CCc1ccc(NC(=O)C2CC(=O)N(c3ccc4c(c3)CCN4C(C)=O)C2)cc1 (stereo not given) | -3 | -2
O=C1CSC(c2cc3ccccc3o2)N1c1ccc(F)cc1 (stereo not given) | 4 | nt
CCCn1cnnc1C1CCN(C(=O)Cc2c[nH]c3ccccc23)CC1 | 2 | 13
COc1ccc(C(=O)N2CCC(c3nc(CCNC(C)=O)cs3)CC2)c(C)c1 | 0 | -1
COc1ccc(CSc2nncn2N)cc1 | 2 | -8
COc1ccc(NC(=O)c2c(NC(=O)c3ccccc3Cl)sc3c2CCCC3)c(OC)c1 | -9 | 4
O=[N+]([O-])c1ccc(O)c(C2Oc3ccccc3C3CC(c4cccs4)=NN32)c1 (stereo not given) | 3 | 62*
Cc1c(N=Cc2ccc(N(C)C)c([N+](=O)[O-])c2)c(=O)n(-c2ccccc2)n1C | -2 | 0
O=C1Nc2c(Br)cc(Br)cc2/C1=C/c1ccco1 | -6 | 12
